Bioassay records (PubChem)
This is a sample that favours compounds with a hit; in the whole collection about 3.8% have one here.
Nrf2 inh = Nrf2 pathway inhibition; A549 ARE-Fluc reporter, luciferase luminescence, 18-24 h; Potency, µM (top dose mostly 46 µM), inactives show at the top dose activity change, negative = inhibition, actives largely listed as inhibitors; 360,000 tested, 2.1% active; AID 504444; further: on the % scale 0 is the no-effect control and ±100 the full control effect; nearly all actives have a fitted effect of over 60% in size
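In this cell-based qHTS, ARE-driven firefly luciferase in A549 cells reports Nrf2 activity; the luminescent signal after BugLite lysis is the measured value, with a prior CellTiter-Fluor read for cell health.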
A549 viability = counter-screen for Nrf2 inhibitors: cytotoxicity in A549 cells. A549 ARE-Fluc cells, CellTiter-Fluor viability, 18-24 h. Potency, µM (top dose mostly 46 µM), inactives show top-dose activity change, negative = cytotoxicity, usual class: inhibitors. 390,000 tested, 0.16% active; further: on the % scale 0 is the no-effect control and ±100 the full control effect
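A549 ARE_Fluc cells in 5% FBS OPTI-MEM were exposed to compounds in concentration-response for 18-24 h at 37 deg C. Viability was read by CellTiter-Fluor fluorescence (Ex 405/Em 525) after 30 min, before the luciferase read.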
TGFb inhibitor = blocks TGF-b signaling. HepG2 CAGA-GFP TGF-b/SMAD3 reporter, GFP fluorescence, 18 h; TGF-beta stimulated, 500 pg/mL final. Potency, µM (doses to about 46.1 µM), without a hit: top-dose activity, negative = inhibition, usual class: inhibitors. 410,000 tested, 1.2% active. AID 588855; further: on the % scale 0 is the no-effect control and ±100 the full control effect; nearly all actives have a fitted effect of over 65% in size
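Cell-based qHTS in HEPG2 carrying a CAGA-GFP Smad reporter; compounds added before 500 pg/mL final TGF-beta, 18 h incubation at 37 degrees C, GFP fluorescence quantified per cell by imaging cytometry.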
S2 tox = cell viability loss in ATXN counter-screen; S2 cells (HEK-293 line with an ATXN2-luciferase reporter) viability, CellTiter-Fluor protease fluorescence, 24 h; Potency, µM (series often up to 56.7 µM), hits mostly cytotoxic; 400,000 tested, 0.49% active; further: nearly all actives have a fitted effect of over 40% in size
ATXN2 expr inh = ATXN2 expression inhibition; HEK-293 ATXN2-luciferase reporter, luminescence, 24 h; Potency, µM (titrated, usually from 57 µM), inactives show at the highest dose activity change, negative = inhibition, hits mostly inhibitors; 360,000 tested, 0.72% active; further: on the % scale 0 is the no-effect control and ±100 the full control effect; nearly all actives have a fitted effect of over 55% in size
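qHTS (up to 57 uM final) was run with 24 h compound exposure of reporter cells at 37 °C. Each well was multiplexed: SteadyGlo luminescence measured ATXN2-luciferase expression after a fluorogenic Gly-Phe-AFC viability readout (25 uM final).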
HepG2 viability = kills HepG2 cells in TGF-b inhibitor counter-screen. HepG2 CAGA-GFP viability, ATP luminescence, 18 h. Potency, µM (doses to about 46.1 µM), for the others: top-dose activity change, negative = cytotoxicity, hits mostly cytotoxic. 410,000 tested, 0.76% active. AID 588856
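HepG2 CAGA-GFP cells (1000/well, DMEM with 1% FBS) received compound, then TGF-beta at 500 pg/mL final, and were incubated 18 hours at 37 degrees C. Viability was read by CellTiter-Glo luminescence. Media-only wells were set as complete cell-killing and DMSO as no toxicity.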
Starred values were filed as active, the others as inactive. The call rests on the fitted dose curve; in most records, active means well fitted curve in the direction sought with a large enough effect; inconclusive means small, poorly fitted or top-dose-only effect, or another doubt; inactive means no such curve, though single readings can be large; an effect the other way counts as inactive or inconclusive. Potency means the concentration at half of the fitted maximal effect.

Results for COc1ccc(C=C2CCc3ccccc3C2=O)cc1 ?
TGFb inhibitor: inconclusive; S2 tox: inactive; ATXN2 expr inh: 0%; HepG2 viability: -88%

What do the screens show for `O=C(CCl)N1N=C(c2cccs2)CC1c1ccco1` (centres undefined)?
Nrf2 inh: inconclusive; A549 viability: -14%; TGFb inhibitor: 11µM*; ATXN2 expr inh: 4.2µM*; HepG2 viability: -89%

Results for Cn1ccnc1C(O)c1cc(C(C)(C)C)c(O)c(C(C)(C)C)c1 (centres undefined) ?
Nrf2 inh: 1%; A549 viability: 5%; TGFb inhibitor: 16µM*; S2 tox: inactive; ATXN2 expr inh: -7%; HepG2 viability: -81%

How did CCc1nnc(NC(=O)c2cccc(C(=O)Nc3nnc(CC)s3)n2)s1 do in these assays?
Nrf2 inh: 0.26µM*; A549 viability: inconclusive; TGFb inhibitor: 0.25µM*; S2 tox: inconclusive; ATXN2 expr inh: inconclusive; HepG2 viability: -54%

What do the screens show for `O=C(COC(=O)CCN1C(=O)/C(=C\C=C\c2ccccc2)SC1=S)Nc1cc(F)ccc1F`?
Nrf2 inh: 8.2µM*; A549 viability: inconclusive; TGFb inhibitor: -6%; S2 tox: inactive; ATXN2 expr inh: inconclusive; HepG2 viability: 0%

What do the screens show for `O=C(/C=C/c1cn(-c2ccccc2)nc1-c1ccc2c(c1)OCCO2)NCCO`?
Nrf2 inh: 20%; A549 viability: -3%; TGFb inhibitor: 0%; S2 tox: inactive; ATXN2 expr inh: 6%; HepG2 viability: -159%

What do the screens show for `Cn1c(=O)c2[nH]c(CNCc3ccccc3Cl)nc2n(C)c1=O`?
Nrf2 inh: -6%; A549 viability: -12%; TGFb inhibitor: 2%; S2 tox: inactive; ATXN2 expr inh: -14%; HepG2 viability: -13%

What do the screens show for `COc1cccc(C(=O)Nc2ccc3c(c2)CCCN3C(=O)c2cccs2)c1OC`?
Nrf2 inh: 21µM*; A549 viability: -11%; TGFb inhibitor: 2%; S2 tox: inconclusive; ATXN2 expr inh: inconclusive; HepG2 viability: -34%

What do the screens show for `Cc1cc(N2CCN(C)CC2)nc2ccc(NC(=O)c3ccc(Br)o3)cc12`?
Nrf2 inh: 20%; A549 viability: -9%; TGFb inhibitor: 48%; S2 tox: inconclusive; ATXN2 expr inh: 10%; HepG2 viability: -24%

Results for COc1ccc(-c2csc(NC(=O)CSCC(=O)Nc3cc(C)on3)n2)cc1OC ?
Nrf2 inh: inconclusive; A549 viability: -5%; TGFb inhibitor: -8%; S2 tox: inactive; ATXN2 expr inh: 3%; HepG2 viability: -5%

What do the screens show for `COc1ccc(-c2[nH]ncc2CN2CCN(c3ccc(F)cc3)CC2)cc1`?
Nrf2 inh: -14%; A549 viability: 8%; TGFb inhibitor: inconclusive; S2 tox: inactive; HepG2 viability: -31%

What do the screens show for `COc1ccccc1-c1sc2cc3c(cc2c1-c1ccc(OCCN2CCCCC2)cc1)OCO3`?
Nrf2 inh: -20%; A549 viability: inconclusive; TGFb inhibitor: inconclusive; S2 tox: inconclusive; ATXN2 expr inh: inconclusive; HepG2 viability: 10µM*

Results for Cc1cccc(CC(C)NC(=O)CCc2nnc(-c3ccccc3)o2)n1 (centres undefined) ?
Nrf2 inh: 12%; A549 viability: 2%; TGFb inhibitor: -3%; S2 tox: inactive; HepG2 viability: 2%

What do the screens show for `Cc1c(O)c2c(c(C(=O)/C=C/c3ccccc3)c1O)OC(C)(C)C=C2`?
TGFb inhibitor: 11µM*; HepG2 viability: -45%

How did O=S(=O)(c1ccc2c(c1)OCCO2)C1CCN(S(=O)(=O)c2c(F)cccc2F)CC1 do in these assays?
Nrf2 inh: 14%; A549 viability: -3%

Results for CC1CN(c2ccc([N+](=O)[O-])c(NCCOc3ccc(Cl)cc3)c2)CC(C)N1 (centres undefined) ?
Nrf2 inh: -11%; A549 viability: -9%; TGFb inhibitor: inconclusive; HepG2 viability: 14µM*

Results for O=C(NC(c1ccccc1)c1cnccn1)C1CCN(CCOc2ccc(Cl)cc2Cl)CC1 (centres undefined) ?
TGFb inhibitor: inconclusive; S2 tox: 13µM*; ATXN2 expr inh: inconclusive; HepG2 viability: -96%

How did CCOc1cccc(NC(=O)C2CC(=O)N(C)C(=Nc3ccc(F)cc3)S2)c1 (centres undefined) do in these assays?
A549 viability: 4%; TGFb inhibitor: inconclusive; S2 tox: inconclusive; ATXN2 expr inh: -3%; HepG2 viability: -28%

Results for Cc1cccc(NC(=O)C(=O)NCC(c2cccnc2)N2CCc3ccccc3C2)c1C (centres undefined) ?
Nrf2 inh: 16%; A549 viability: -6%; TGFb inhibitor: -39%; HepG2 viability: -19%

What do the screens show for `Cc1cccc(NC(=O)CSc2nc3ccccc3c3nc(CCn4cncc4C)nn23)c1`?
A549 viability: inconclusive; TGFb inhibitor: inconclusive; ATXN2 expr inh: inconclusive; HepG2 viability: 13µM*

Results for O=C(Nc1ccc(-n2cc(Br)cn2)cc1)c1ccncc1 ?
Nrf2 inh: 26µM*; A549 viability: -10%; TGFb inhibitor: -10%; S2 tox: inconclusive; HepG2 viability: -37%

What do the screens show for `CCC1Sc2ccc(S(=O)(=O)CCC(=O)NCc3ccco3)cc2NC1=O` (centres undefined)?
Nrf2 inh: 0%; A549 viability: 1%; TGFb inhibitor: inconclusive; S2 tox: inactive; HepG2 viability: -17%

Results for COc1ccc(C(=O)[C@@H]2CC[C@](C)(C(=O)O)C2(C)C)cc1 ?
Nrf2 inh: 3%; A549 viability: -3%; TGFb inhibitor: 0%; S2 tox: inactive; ATXN2 expr inh: 3%; HepG2 viability: -17%

How did Cc1cccc(-c2nc(CSc3nncn4c3cc3oc(C)cc34)c(C)o2)c1 do in these assays?
Nrf2 inh: 22%; A549 viability: 5%; TGFb inhibitor: -4%; HepG2 viability: 3%

Results for COc1ccc2c(Cl)c(C(=O)NN)sc2c1 ?
Nrf2 inh: 15µM*; A549 viability: -3%; TGFb inhibitor: 10%; S2 tox: inactive; ATXN2 expr inh: inconclusive; HepG2 viability: -2%
